Assay outcomes deposited in PubChem by several laboratories.
A selection: hits, their analogues and other compounds. The true share with any hit is near 3.7%.
FadD28 FP inh: blocks FadD28 binding to the bisubstrate probe | fluorescence polarization | inhibition, % at 12.5 µM | hit rate 0.22% among 360,000 | AID 588549; in the data active = inhibition above about 8.5%, passing the limit was not always enough
Mtb UGM inh: Mtb UDP-galactopyranose mutase inhibition | AID 504406 | purified UGM, fluorescence polarization probe displacement | inhibition, % at 10 µM | hit rate 0.06% among 320,000; in the data active = inhibition above about 10%, passing the limit was not always enough
GDH-TPI counter-1: counter-screen for M. tuberculosis FBA inhibitors: GDH-TPI coupled enzymes. inhibition, % at 4.8 µM. hit rate 1.2% among 360,000. GDH-TPI coupled enzyme counterscreen, NADH absorbance; in the data active = inhibition above about 30%;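 note: 0% = DMSO wells and 100% = wells lacking the enzyme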
Mtb FBA inh: inhibitors of M. tuberculosis fructose-bisphosphate aldolase; purified M. tuberculosis FBA, fluorescence read-out; inhibition, % at 1 µM; hit rate 2.3% among 360,000; AID 588726;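 note: 0% = vehicle and 100% = reference inhibitor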
Mtb bLac sens: beta-lactam sensitization of Mtb H37Rv; M. tuberculosis H37Rv growth with meropenem, percent inhibition; inhibition, % at 25 µM; hit rate 0.27% among 330,000; call rule not given here;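 note: growth measured after seven days incubation then overnight dye step; 0% = bacteria only wells and 100% = bacteria with antibiotic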
Rv3671c inh: Rv3671c (M. tuberculosis) protease inhibition; P9WHR9; hit rate 0.048% among 320,000; AID 2606; inhibition, % at 5.96 µM; in the data active = inhibition above about 38%;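 note: extracellular domain of Rv3671c used as enzyme; 0% = enzyme with DMSO and 100% = no enzyme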
Target sequence (P9WHR9 whole entry, looked up, the tested form may be a part): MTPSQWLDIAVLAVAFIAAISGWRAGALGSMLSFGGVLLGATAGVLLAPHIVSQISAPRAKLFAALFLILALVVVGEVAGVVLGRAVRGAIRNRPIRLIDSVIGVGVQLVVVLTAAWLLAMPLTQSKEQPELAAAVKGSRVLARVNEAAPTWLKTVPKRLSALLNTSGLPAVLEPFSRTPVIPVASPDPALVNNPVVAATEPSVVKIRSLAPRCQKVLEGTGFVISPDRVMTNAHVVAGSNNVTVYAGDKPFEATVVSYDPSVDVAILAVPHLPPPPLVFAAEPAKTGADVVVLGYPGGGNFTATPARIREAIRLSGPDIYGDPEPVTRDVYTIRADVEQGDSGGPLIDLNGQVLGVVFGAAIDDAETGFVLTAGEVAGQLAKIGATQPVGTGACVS
Mtb FBA confirm: confirmation of M. tuberculosis fructose-bisphosphate aldolase inhibitors; shares compounds with Mtb FBA inh; purified M. tuberculosis FBA, fluorescence read-out; inhibition, % at 1 µM; hit rate 78% among 5,600; AID 651616;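 note: 0% = vehicle wells and 100% = reference inhibitor wells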
GDH-TPI counter-2: inhibits GDH-TPI coupling enzymes, flagging Mtb FBA hits; shares compounds with Mtb FBA inh; GDH-TPI coupled enzyme counterscreen, fluorescence; inhibition, % at 1 µM; hit rate 81% among 5,600; AID 652141; in the data active = inhibition above about 10%
* = called active by the depositor; · = not tested or not shown; + = active, no number. Cut-off read from the data, not from the text of the source, unless noted: active = inhibition above about 27%; inactive = the rest.

SMILES | FadD28 FP inh | Mtb UGM inh | GDH-TPI counter-1 | Mtb FBA inh | Mtb bLac sens | Rv3671c inh | Mtb FBA confirm | GDH-TPI counter-2
CC1CCCCN1Cc1c(O)ccc2c(=O)c(-c3ccc(Br)cc3)coc12 (stereo unspecified) | 0 | · | 16 | 42* | · | · | + | 164*
Cc1cc(N2CCOCC2)nc2ccc(NC(=O)CCC(=O)N3CCN(c4ccc(F)cc4)CC3)cc12 | -2 | 1 | 14 | 63* | 3 | 0 | 84* | 52*
C[C@@H]1CN([C@@H](C)CO)C(=O)c2cc(Br)cnc2O[C@H]1CN(C)C(=O)Nc1ccccc1 | -3 | · | -2 | 0 | · | · | · | ·
COc1cccc(-c2c(-c3cc(OC)cc(OC)c3)n(C)c3ccc(-c4cccc5[nH]ccc45)cc23)c1 | -2 | 1 | 25 | 54* | 7 | -4 | + | +
CCOc1ccc(NC(=O)CN(C)C(=O)C(C)Oc2ccc(Cl)cc2)cc1OCC (stereo unspecified) | 1 | · | -6 | 2 | · | · | · | ·
CCOc1ccccc1C1CC(=O)NC(SCC(=O)Nc2nccs2)=C1C#N (stereo unspecified) | -5 | 4 | -4 | -1 | -8 | 0 | · | ·
O=C(O)c1cccc(Nc2ncnc3ccccc23)c1 | -3 | -3 | 14 | 49* | 2 | 2 | 83* | 78*
Cc1c(OCC(=O)N2C[C@H]3C[C@@H](C2)c2cccc(=O)n2C3)ccc2c3c(c(=O)oc12)CCCC3 | -1 | 0 | 17 | 31* | -5 | -1 | + | +
CC(C)C(NC(=O)OCc1ccccc1)C(=O)NC(Cc1c[nH]c2ccccc12)C(=O)O (stereo unspecified) | -2 | · | · | 1 | · | · | · | ·
CN1CCc2c(sc(/N=C/c3ccco3)c2C(N)=O)C1 | -1 | 2 | 21 | 40* | -12 | 0 | 42* | 24*
O=c1nc(-c2ccccc2)n(-c2ccc(Cl)cc2)[nH]1 | -3 | -1 | -2 | 28* | 2 | 0 | 128* | 105*
CC(C)N1C(=O)C(=O)N(CC(=O)N2c3ccccc3CC2C)C1=O (stereo unspecified) | -4 | · | -3 | -3 | · | · | · | ·
Cc1coc2c1c(C)cc1oc(=O)c(CC(=O)N[C@H](C(=O)O)C(C)C)c(C)c12 | -1 | 0 | 11 | 76* | 2 | 3 | 51* | 49*
Cc1coc2c1c(C)cc1oc(=O)c(CC(=O)N[C@@H](C)C(=O)O)c(C)c12 | -6 | -3 | -6 | 38* | -5 | · | + | +
Cc1ccc(C=Nc2ccccc2C(N)=O)s1 | 1 | 1 | 13 | 58* | 0 | -4 | 59* | 50*
Cc1cc(OCC(=O)NC2CC2)c2c(C)cc(=O)oc2c1 | -3 | 2 | 4 | 80* | 3 | -9 | 51* | 38*
Cc1ccccc1NC(=O)NNC(=O)c1ccc2ccccc2c1O | · | -3 | 13 | 31* | -14 | 20 | 55* | 36*
CCN(CC)CCNS(=O)(=O)c1ccc(Cl)cc1 | -1 | 6 | 8 | 1 | 2 | -13 | · | ·
COc1cccc(OC)c1OCCN1CCC(C(=O)NC(c2ccc3c(c2)OCO3)c2ccccn2)CC1 (stereo unspecified) | -4 | · | 4 | -1 | · | · | · | ·
Cc1cc(C)nc(-n2ncc3c2CC(c2cccc(Cl)c2)CC3=O)n1 (stereo unspecified) | -1 | 0 | 16 | 29* | 0 | -5 | 75* | 56*
CC(C)(C)OC(=O)N1CCC(CC2CC(c3ccc(Cl)cc3)=NO2)(C(=O)NCC2CCCCC2)CC1 (stereo unspecified) | -1 | -1 | 15 | 4 | 70 | -10 | · | ·
Cc1nc(-c2ccc(F)cc2)c(CC(=O)N2CCN(S(=O)(=O)c3cccc([N+](=O)[O-])c3)CC2)s1 | -1 | · | 21 | 6 | · | · | · | ·
O=C(O)c1ccccc1NCN1C(=O)C2CC=C(Cl)CC2C1=O (stereo unspecified) | 0 | 2 | 0 | 40* | 4 | 1 | 24 | 29*
COc1ccc(NC(=O)c2cc(C3CCCCN3C(=O)c3ccc4c(c3)CCO4)on2)c(C)c1 (stereo unspecified) | -4 | · | 4 | -1 | · | · | · | ·
O=C(NCc1ccc(C(F)(F)F)cc1)c1ccc(-c2cccnc2)c2ccoc12 | -4 | · | -4 | 8 | · | · | · | ·
COc1ccc2cc3cc(C(=O)N4CCN(c5ccccc5)CC4)oc3nc2c1 | 0 | -3 | 6 | 4 | 15 | 1 | · | ·
